PubChem BioAssay (NCATS)
Results filed as inconclusive are left out. Unmarked numbers belong to inactive results. Active and inactive are the calls of the source. Calls follow the shape of the dose curve; as a rule, active = well fitted curve in the direction sought with a large enough effect; inconclusive = small, poorly fitted or top-dose-only effect, or another doubt; inactive = no such curve, though single readings can be large; an effect the other way counts as inactive or inconclusive.

Assay: Viability qHTS for spleen associated tyrosine kinase inhibitor (SYKi) drug resistant MV4-11 cells (AID 1963824); also: nearly all actives have a fitted effect of over 35% in size
Conditions: SYKi-resistant MV4-11 viability, CellTiter-Glo, 72 h; series mostly up to 45 µM; viability, % of control: at the top concentration
Method in brief: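 SYK inhibitor-resistant MV4-11 AML cells, 500 per well, added to predispensed compounds and incubated 72 hr at 37 C, 5% CO2. Viability measured by CellTiter-Glo luminescence after 10 min at room temperature.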
Potency is read from the fitted curve at half-maximal effect.

| Compound | viability, % of control | Potency |
| --- | --- | --- |
| CC(=O)Nc1ncc([N+](=O)[O-])s1 | 69% | – |
| C=C(CC)C(=O)c1ccc(OCC(=O)O)c(Cl)c1Cl | – | 15 µM (active) |
| Cc1cc(C(C)(C)C)c(O)c(C(C)(C)C)c1 | 85.3% | – |
| CC(=O)N(CC(O)CO)c1c(I)c(C(=O)NCCO)c(I)c(C(=O)NCC(O)CO)c1I (stereo not drawn) | 74% | – |

Assay: Quantitative highthroughput screen to assess conditional lethalithy of NOMO1 cells grown in RPMI1640 with untreated serum (RPMI+s) (AID 1963876); also: nearly all actives have a fitted effect of over 35% in size;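 as to Viability: 100% = DMSO wells and 0% = empty wells without cells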
Conditions: NOMO1 AML cells in RPMI+serum, CellTiter-Glo viability, 48 h; series mostly up to 45.8 µM; viability: at the top concentration
Method in brief: (§1)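 Each medium arm—HPLM with 10% dialyzed FBS, or RPMI1640 with 5 mM glucose and 10% untreated or dialyzed FBS—was screened against an 11-point, 3-fold compound titration for 48 h at 37 °C, with CellTiter-Glo luminescence as endpoint.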

| Compound | viability | Potency |
| --- | --- | --- |
| Cc1cn([C@H]2C=C[C@@H](CO)O2)c(=O)[nH]c1=O | 101% [at 92.2 µM] | – |
| CC1(C)[C@H](C(=O)O)N2C(=O)C[C@H]2S1(=O)=O | – | 8.33 µM (active) |
| CCCCOc1ccc(C(=O)Nc2ccc(F)cc2F)cc1 | 94.4% | – |
| CN(c1nccc(=O)[nH]1)C1CCN(c2nc3ccccc3n2Cc2ccc(F)cc2)CC1 | 92.4% | – |
| Nc1nc(Cl)nc2c1ncn2[C@H]1C[C@H](O)[C@@H](CO)O1 | – | 0.209 µM (active) |
| CC[C@H](C)C(=O)O[C@H]1C[C@H](O)C=C2C=C[C@H](C)[C@H](CC[C@@H](O)C[C@@H](O)CC(=O)O)[C@H]21 | 97.5% | – |
| C[C@@H](CN1CC(=O)NC(=O)C1)N1CC(=O)NC(=O)C1 | – | 0.469 µM (active) |
| Nc1cccc2c1CN(C1CCC(=O)NC1=O)C2=O (stereo not drawn) | 110% [at 92.2 µM] | – |
| CCn1cc(C(=O)O)c(=O)c2cc(F)c(N3CCNC(C)C3)c(F)c21 (stereo not drawn) | 92.5% | – |
| OC(CN1CCC(Cc2ccc(F)cc2)CC1)c1ccc(Cl)cc1 (stereo not drawn) | 92.8% | – |
| Cc1nnc(C(=O)NC(C)(C)c2nc(C(=O)NCc3ccc(F)cc3)c(O)c(=O)n2C)o1 | 108% | – |
| Clc1cccc(Cl)c1NC1=NCCN1 | 95.1% | – |
| CC(C)Nc1cc(C(F)(F)F)cc2nc(NC(=O)c3cccnc3)nn12 | – | 1.05 µM (active) |
| COc1ccccc1OCC(O)CN1CCN(CC(=O)Nc2c(C)cccc2C)CC1 (stereo not drawn) | 101% | – |
| CCC1(C)CC(=O)NC1=O (stereo not drawn) | 91.4% | – |

Assay: Quantitative highthroughput screen to assess conditional lethalithy of NOMO1 cells grown in RPMI1640 with dialyzed fetal bovine serum (RPMI+ds) (AID 1963877); also: nearly all actives have a fitted effect of over 30% in size;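 as to Viability: 100% = DMSO control wells and 0% = empty wells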
Conditions: NOMO1 in RPMI+dialyzed FBS viability, ATP luminescence, 48 h; series mostly up to 45.8 µM; viability: at the top concentration
Method in brief: as §1

| Compound | viability | Potency |
| --- | --- | --- |
| Cc1cn([C@H]2C=C[C@@H](CO)O2)c(=O)[nH]c1=O | 103% [at 92.2 µM] | – |
| CCCCOc1ccc(C(=O)Nc2ccc(F)cc2F)cc1 | 101% | – |
| Nc1nc(Cl)nc2c1ncn2[C@H]1C[C@H](O)[C@@H](CO)O1 | – | 148 nM (active) |
| CC[C@H](C)C(=O)O[C@H]1C[C@H](O)C=C2C=C[C@H](C)[C@H](CC[C@@H](O)C[C@@H](O)CC(=O)O)[C@H]21 | 101% | – |
| C[C@@H](CN1CC(=O)NC(=O)C1)N1CC(=O)NC(=O)C1 | – | 332 nM (active) |
| Nc1cccc2c1CN(C1CCC(=O)NC1=O)C2=O (stereo not drawn) | 105% [at 92.2 µM] | – |
| CCn1cc(C(=O)O)c(=O)c2cc(F)c(N3CCNC(C)C3)c(F)c21 (stereo not drawn) | 89.3% | – |
| OC(CN1CCC(Cc2ccc(F)cc2)CC1)c1ccc(Cl)cc1 (stereo not drawn) | 96.8% | – |
| Cc1nnc(C(=O)NC(C)(C)c2nc(C(=O)NCc3ccc(F)cc3)c(O)c(=O)n2C)o1 | 105% | – |
| Clc1cccc(Cl)c1NC1=NCCN1 | 92.3% | – |
| CC(C)Nc1cc(C(F)(F)F)cc2nc(NC(=O)c3cccnc3)nn12 | – | 743 nM (active) |
| COc1ccccc1OCC(O)CN1CCN(CC(=O)Nc2c(C)cccc2C)CC1 (stereo not drawn) | 94.1% | – |
| CCC1(C)CC(=O)NC1=O (stereo not drawn) | 102% | – |

Assay: Quantitative highthroughput screen to assess conditional lethalithy of NOMO1 cells grown in Human Plasma-Like Medium with dialyzed fetal bovine serum (HPLM+ds) (AID 1963878); also: nearly all actives have a fitted effect of over 35% in size;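 as to Viability: 100% = DMSO wells and 0% = empty wells on each plate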
Conditions: NOMO1 AML cells in HPLM+ds, CellTiter-Glo viability, 48 h; series mostly up to 45.8 µM; viability: at the top concentration
Method in brief: as §1

| Compound | viability | Potency |
| --- | --- | --- |
| Cc1cn([C@H]2C=C[C@@H](CO)O2)c(=O)[nH]c1=O | 91.2% [at 92.2 µM] | – |
| CN(c1nccc(=O)[nH]1)C1CCN(c2nc3ccccc3n2Cc2ccc(F)cc2)CC1 | 81% | – |
| Nc1nc(Cl)nc2c1ncn2[C@H]1C[C@H](O)[C@@H](CO)O1 | – | 132 nM (active) |
| CC[C@H](C)C(=O)O[C@H]1C[C@H](O)C=C2C=C[C@H](C)[C@H](CC[C@@H](O)C[C@@H](O)CC(=O)O)[C@H]21 | 85.5% | – |
| C[C@@H](CN1CC(=O)NC(=O)C1)N1CC(=O)NC(=O)C1 | – | 148 nM (active) |
| Nc1cccc2c1CN(C1CCC(=O)NC1=O)C2=O (stereo not drawn) | 106% [at 92.2 µM] | – |
| CCn1cc(C(=O)O)c(=O)c2cc(F)c(N3CCNC(C)C3)c(F)c21 (stereo not drawn) | 99.8% | – |
| OC(CN1CCC(Cc2ccc(F)cc2)CC1)c1ccc(Cl)cc1 (stereo not drawn) | 107% | – |
| Cc1nnc(C(=O)NC(C)(C)c2nc(C(=O)NCc3ccc(F)cc3)c(O)c(=O)n2C)o1 | 102% | – |
| Clc1cccc(Cl)c1NC1=NCCN1 | 96.5% | – |
| COc1ccccc1OCC(O)CN1CCN(CC(=O)Nc2c(C)cccc2C)CC1 (stereo not drawn) | 100% | – |
| CCC1(C)CC(=O)NC1=O (stereo not drawn) | 90.2% | – |

Assay: Quantitative highthroughput screen to assess conditional lethalithy of P12 Ichikawa cells grown in Human Plasma-Like Medium with dialyzed fetal bovine serum (HPLM+ds) (AID 1963879); also: nearly all actives have a fitted effect of over 35% in size
Conditions: ATP luminescence, 48 h; Potency: viability; series mostly up to 45.8 µM; viability: at the top concentration
Method in brief: as §1

| Compound | viability | Potency |
| --- | --- | --- |
| Cc1cn([C@H]2C=C[C@@H](CO)O2)c(=O)[nH]c1=O | 95.1% [at 92.2 µM] | – |
| CC1(C)[C@H](C(=O)O)N2C(=O)C[C@H]2S1(=O)=O | 92.4% | – |
| CCCCOc1ccc(C(=O)Nc2ccc(F)cc2F)cc1 | 73% | – |
| CN(c1nccc(=O)[nH]1)C1CCN(c2nc3ccccc3n2Cc2ccc(F)cc2)CC1 | 93.8% | – |
| Nc1nc(Cl)nc2c1ncn2[C@H]1C[C@H](O)[C@@H](CO)O1 | – | 209 nM (active) |
| CC[C@H](C)C(=O)O[C@H]1C[C@H](O)C=C2C=C[C@H](C)[C@H](CC[C@@H](O)C[C@@H](O)CC(=O)O)[C@H]21 | 87.8% | – |
| Nc1cccc2c1CN(C1CCC(=O)NC1=O)C2=O (stereo not drawn) | 97.5% [at 92.2 µM] | – |
| CCn1cc(C(=O)O)c(=O)c2cc(F)c(N3CCNC(C)C3)c(F)c21 (stereo not drawn) | 97.2% | – |
| OC(CN1CCC(Cc2ccc(F)cc2)CC1)c1ccc(Cl)cc1 (stereo not drawn) | 101% | – |
| Cc1nnc(C(=O)NC(C)(C)c2nc(C(=O)NCc3ccc(F)cc3)c(O)c(=O)n2C)o1 | 111% | – |
| Clc1cccc(Cl)c1NC1=NCCN1 | 102% | – |
| CC(C)Nc1cc(C(F)(F)F)cc2nc(NC(=O)c3cccnc3)nn12 | – | 935 nM (active) |
| COc1ccccc1OCC(O)CN1CCN(CC(=O)Nc2c(C)cccc2C)CC1 (stereo not drawn) | 84.5% | – |
| CCC1(C)CC(=O)NC1=O (stereo not drawn) | 99.2% | – |
